Source: PubChem BioAssay
Hits are enriched below; roughly 2% of the tested compounds scored in any of these assays.
Rin1-Abl PPI inh = blocks binding of human Rin1 to Abl; 360,000 compounds, 0.4% hits; AID 588664; inhibition, % at 7.35 µM; TR-FRET Rin1/Abl binding, biochemical; P00519+Q13671; in the data active = inhibition above about 5%, passing the limit was not always enough
TCR-CD3 inh = human TCR-CD3 binding inhibition; TAMRA-labeled TCR probe fluorescence, biochemical; inhibition, % at 9.4 µM; 360,000 compounds, 0.37% hits; AID 651800; in the data active = inhibition above about 19%;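 also: recombinant mutant TCR 2C K166C tagged with TAMRA read by polarization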
MBD2 DNA inh = MBD2-methylated oligo binding inhibition | inhibition, % at 4.4 µM | AID 686964 | 370,000 compounds, 0.31% hits | TR-FRET, MBD2 binding to methylated oligonucleotide | Q9UBB5; in the data active = inhibition above about 13%
Target sequence (Q9UBB5 whole entry, looked up): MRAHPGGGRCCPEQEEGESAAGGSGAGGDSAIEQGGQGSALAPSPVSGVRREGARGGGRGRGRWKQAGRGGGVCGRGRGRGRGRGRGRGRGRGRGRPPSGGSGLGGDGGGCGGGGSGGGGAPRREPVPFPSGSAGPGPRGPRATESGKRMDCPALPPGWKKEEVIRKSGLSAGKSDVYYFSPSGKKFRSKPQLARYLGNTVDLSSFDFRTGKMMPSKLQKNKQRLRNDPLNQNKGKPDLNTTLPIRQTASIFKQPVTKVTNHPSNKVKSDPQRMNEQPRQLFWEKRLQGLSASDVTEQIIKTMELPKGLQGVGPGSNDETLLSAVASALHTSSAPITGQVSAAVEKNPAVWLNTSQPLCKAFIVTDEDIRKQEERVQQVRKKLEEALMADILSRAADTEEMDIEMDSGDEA
UHRF1 binding = human UHRF1 methylated DNA binding inhibitors; inhibition, % at 4.4 µM; 370,000 compounds, 0.75% hits; UHRF1 binding to methylated oligo, TR-FRET; Q96T88; in the data active = inhibition above about 21%;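 also: UHRF1 SRA domain binding a hemimethylated CpG hairpin DNA probe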
LEDGF integ inh = blocks HIV-1 LEDGF/p75-dependent DNA integration | TR-FRET IN-LEDGF/p75 DNA integration, Eu/Cy5 | inhibition, % at 3.7 µM | 370,000 compounds, 0.64% hits | AID 743269;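 active = inhibition above the screen-wide mean plus 3 SD, cut at about 13% in these data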;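 also: signal is the Cy5 over europium emission ratio at 671 and 618 nm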
IN multimer act = activates HIV-1 integrase multimerization in LEDGF counter-screen; shares compounds with LEDGF integ inh; TR-FRET HIV-1 integrase multimerization, biochemical; 2,000 compounds, 17% hits; activation, % at 7.7 µM; in the data active = activation above about 8.9%
TRFRET interf = counter-screen for LEDGF/p75 integration inhibitors: TR-FRET optical interference. shares compounds with LEDGF integ inh. TR-FRET optical interference counterscreen, HIV-1 IN multimerization. AID 1053135. 2,000 tested, under 10 active. inhibition, % at 7.7 µM;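 active = inhibition above the mean over all tested compounds plus 3 SD, which no compound reached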
IN-LEDGF confirm = confirmation of HIV-1 LEDGF/p75-dependent integration inhibitors; AID 1053136; inhibition, % at 3.7 µM; TR-FRET LEDGF/p75-dependent HIV-1 integration, biochemical; 2,000 compounds, 36% hits; shares compounds with LEDGF integ inh; in the data active = inhibition above about 14%
Of the large screens only hits and unclear results are named; the others gave an inactive call (follow-up assays come after a bar, where shown).

CCC(C(=O)NC(C)(C)C)N(Cc1ccco1)C(=O)CNS(=O)(=O)c1ccc(OC)cc1 (stereo not drawn)	none
CCN(C[C@H]1N[C@@](Cc2ccccc2)(C(=O)OC)[C@H]2C(=O)N(Cc3ccccc3)C(=O)[C@@H]12)S(=O)(=O)c1ccc(C(F)(F)F)cc1	LEDGF integ inh 25 | IN multimer act inactive | TRFRET interf inactive | IN-LEDGF confirm inactive
O=C(Nc1ccccc1)c1ccc2nc(-c3ccco3)c(-c3ccco3)nc2c1	TCR-CD3 inh 24, LEDGF integ inh 17 | IN multimer act inactive | TRFRET interf inactive | IN-LEDGF confirm 43
Cc1nnc(N/N=C\c2ccc(-c3cccc(C(=O)O)c3)o2)n1N	LEDGF integ inh 52.7 | IN multimer act inactive | TRFRET interf inactive | IN-LEDGF confirm inactive
O=C1OC(c2ccccc2)=N/C1=C\C=C\c1ccco1	UHRF1 binding 32.2, LEDGF integ inh 40.8 | IN multimer act inactive | TRFRET interf inactive | IN-LEDGF confirm inactive
Cc1cccc(-n2ccc(=O)c(C(=O)Nc3ccc(S(=O)(=O)Nc4nccs4)cc3)n2)c1	none
Cc1ccc(N(CC(=O)NN=C2CCN(C)CC2)S(=O)(=O)c2ccc(C)cc2)cc1	none
CCc1nnc(N/N=C/c2ccc(N3CCC(C)CC3)c([N+](=O)[O-])c2)n1N	LEDGF integ inh 38.1 | IN multimer act inactive | TRFRET interf inactive | IN-LEDGF confirm inactive
C=CCCC[C@H]1OC(=O)[C@H](C)NC(=O)[C@H](C(C)C)NC(=O)[C@@H]2CCCN2C(=O)[C@H](Cc2ccccc2)OC(=O)[C@@H](C(C)C)N(C)C(=O)[C@H](C(C)C)NC(=O)C1(C)C	LEDGF integ inh 16 (no result: Rin1-Abl PPI inh) | IN multimer act inactive | TRFRET interf inactive | IN-LEDGF confirm inactive
O=C(Nc1ccc2c(c1)OCCO2)C(C1CC1)N1CCN(c2ccc(C(F)(F)F)cn2)CC1 (stereo not drawn)	none
CN(CC(=O)Nc1c(Cl)cccc1Cl)C(=O)C1CSC2(C)CCC(=O)N12 (stereo not drawn)	none
CC1Cc2ccccc2N1C(=O)COC(=O)c1c2c(nc3ccccc13)CCCCC2 (stereo not drawn)	none
COc1cc2c(c(OC)c1)C(c1cccc(OC)c1OC)CC(=O)N2 (stereo not drawn)	LEDGF integ inh 16.9 | IN multimer act inactive | TRFRET interf inactive | IN-LEDGF confirm inactive
Cc1ccccc1NC(=O)c1sc2nc3c(c(-c4ccco4)c2c1N)CCC3	LEDGF integ inh 46 | IN multimer act inactive | TRFRET interf inactive | IN-LEDGF confirm inactive
COc1cc2c(cc1OC)C(C1(O)CCCCC1)NCC2 (stereo not drawn)	LEDGF integ inh 14 | IN multimer act inactive | TRFRET interf inactive | IN-LEDGF confirm inactive
CN(C(=O)COC(=O)c1ccc2c(c1)OCCO2)C1CCCCC1	none
CCNC(=O)C1CCCN(C(=O)c2ccccc2)CC1 (stereo not drawn)	none
O=C(c1ccccc1)c1cccc(NC(=O)c2ccc(Br)o2)c1	LEDGF integ inh 18 | IN multimer act inactive | TRFRET interf inactive | IN-LEDGF confirm inactive
O=C(COC(=O)c1n[nH]c(=O)c2ccccc12)Nc1ccccc1F	LEDGF integ inh 14.3 | IN multimer act inactive | TRFRET interf inactive | IN-LEDGF confirm inactive
CSc1ccc(S(=O)(=O)NCC(=O)OCC(=O)N2CCCCC2C)cc1[N+](=O)[O-] (stereo not drawn)	none
COc1ccc(Cl)cc1NC(=S)N1CCCCCC1	none
COCCCNC(=O)[C@@H](Cc1ccccc1)NC(=O)[C@H]1O[C@@H](n2ccc(=O)[nH]c2=O)[C@H](O)[C@@H]1O	none (no result: Rin1-Abl PPI inh)
O=C(CCl)Nc1nc(-c2ccco2)c(-c2ccco2)s1	LEDGF integ inh 24.5 | IN multimer act 22.8 | TRFRET interf inactive | IN-LEDGF confirm 68.0
COc1ccccc1NC(=O)c1ccc(NC(=O)CSc2nc(N)cc(=O)[nH]2)cc1	none
O=C(C[n+]1cccc(/C=N/O)c1)NC(=O)Nc1ccccc1	none (no result: Rin1-Abl PPI inh)
CN(Cc1ccccc1)C(=O)c1[nH]cnc1C(=O)Nc1ccccc1F	none
Cc1sc2nc(SCC(=O)c3ccc(O)c(O)c3)n(C)c(=O)c2c1C	LEDGF integ inh 20 (no result: Rin1-Abl PPI inh, TCR-CD3 inh) | IN multimer act 26 | TRFRET interf inactive | IN-LEDGF confirm 46
CC1=C(C)CC(C(=O)Nc2nc(-c3ccc(C)cc3C)c(C)s2)C(C(=O)O)C1 (stereo not drawn)	LEDGF integ inh 25 | IN multimer act inactive | TRFRET interf inactive | IN-LEDGF confirm inactive
COc1ccc(OCCN2CCC(C(=O)NC(C)c3cccc4ccccc34)CC2)cc1 (stereo not drawn)	none
COc1ccc(NC(=S)N2CCC(NC(=O)c3ccc(OC)cc3)CC2)cc1	LEDGF integ inh 26.6 | IN multimer act inactive | TRFRET interf inactive | IN-LEDGF confirm inactive
CC1(C)N([O-])C(c2cccs2)=C[N+]1=O	LEDGF integ inh 24 | IN multimer act inactive | TRFRET interf inactive | IN-LEDGF confirm 29
C[C@H]1C(C(=O)N(C)C2CCCCC2)=Cc2c(n(-c3ccc(F)cc3)c(=O)n2CCCOc2ccccc2)C=C1c1ccccc1	LEDGF integ inh 44.4 (no result: Rin1-Abl PPI inh) | IN multimer act inactive | TRFRET interf inactive | IN-LEDGF confirm 16.9
O=C(Cn1cnc2cc([N+](=O)[O-])ccc2c1=O)NC1CCS(=O)(=O)C1 (stereo not drawn)	LEDGF integ inh 20 | IN multimer act inactive | TRFRET interf inactive | IN-LEDGF confirm inactive
CN(C)S(=O)(=O)c1ccc(C(=O)Nc2cc(=O)n(C)c(=O)n2C)cc1	LEDGF integ inh 44.1 | IN multimer act inactive | TRFRET interf inactive | IN-LEDGF confirm inactive
CC(C)(C)OC(=O)[C@H](Cc1ccccc1)NC(=O)c1ncn2c1c(=O)[nH]c1ccc(Br)cc12	none
O=C(C(=O)N1CCC(Cc2ccccc2)CC1)c1cccs1	none (no result: Rin1-Abl PPI inh)
CCCc1cc(C(=O)N2CCCC(C(=O)c3cc(C)c(OC)c(C)c3)C2)n(C)n1 (stereo not drawn)	none
CCN1Cc2nnn(Cc3ccccc3)c2-c2cc(N3CCCC3)ccc2S1(=O)=O	none (no result: Rin1-Abl PPI inh, TCR-CD3 inh)
C[C@@H]1CN([C@H](C)CO)C(=O)CCCn2nncc2CO[C@@H]1CN(C)S(=O)(=O)c1ccc2c(c1)OCCCO2	none
NC(=O)C1CCN(c2nc(-c3ccc4c(c3)OCCCO4)cs2)CC1	none (no result: Rin1-Abl PPI inh, TCR-CD3 inh)
Cc1cccc(NC(=S)N(CCN(C)C)C(C)c2cccnc2)c1 (stereo not drawn)	none
O=C(O)/C=C/C(=O)N1N=C(c2ccco2)CC1c1ccco1 (stereo not drawn)	LEDGF integ inh 51 | IN multimer act inactive | TRFRET interf inactive | IN-LEDGF confirm inactive
CC(=O)NC(Cc1c[nH]c2ccccc12)C(=O)OCC(=O)N1CCN(S(=O)(=O)c2ccc(Cl)cc2)CC1 (stereo not drawn)	none
Nc1nc(-c2ccco2)c(-c2ccco2)s1	LEDGF integ inh 29.8 | IN multimer act 8.9 | TRFRET interf inactive | IN-LEDGF confirm 18.9
Cc1cc(C)c2sc(N(CCCN(C)C)C(=O)c3ccc(S(=O)(=O)N4CCc5ccccc5C4)cc3)nc2c1	none (no result: TCR-CD3 inh, MBD2 DNA inh, UHRF1 binding, LEDGF integ inh)
COc1ccc(NC(=O)N[C@@H](CCSC)C(=O)O)cc1Cl	LEDGF integ inh 81 | IN multimer act inactive | TRFRET interf inactive | IN-LEDGF confirm inactive
